Screens from PubChem.
Shown are actives, neighbours in structure and some others; about 2.2% of the full set was active somewhere.
HSP90 refold inh – blocks HSP90-mediated luciferase refolding in reticulocyte lysate. Rabbit reticulocyte lysate, luciferase refolding luminescence, 3 h. inhibition, % at 5.6 µM. hit rate 0.91% among 290,000;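 active = inhibition above the screen-wide mean plus 3 SD, computed separately per campaign, cut at about 16% in these data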;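 also: 0% = DMSO wells and 100% = 60 µM geldanamycin wells; inhibitors lower the luminescence because luciferase stays unfolded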
LGR2 inh – Drosophila LGR2 receptor signaling inhibition; hit rate 0.35% among 380,000; HEK293 LGR2, CRE-luciferase, bursicon-stimulated, 4 h; inhibition, % at 9.99 µM;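 active = drop in luminescence signal, shown as inhibition above about 50% in the replicate tests, limit read from the data, passing the limit was not always enough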;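 also: agonist challenge used bursicon conditioned medium at about half maximal strength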
TWEAK Fn14 block – TWEAK-Fn14 signaling inhibition. inhibition, % at 10 µM. TWEAK-stimulated Fn14 reporter cells, luciferase luminescence, 8 h. AID 1159606. hit rate 2% among 360,000; in the data active = inhibition above about 50%
TROY NFkB inh – blocks TROY-dependent signaling in reporter cells | inhibition, % at 10 µM | Q293 LMP1-TROYcd NF-kB luciferase reporter, 4 h | hit rate 0.98% among 360,000;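 active = compounds whose plate-normalised and pattern-corrected inhibition of the luciferase reporter signal at the single screening dose is 50% or more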
HSP90 confirm – confirmation of HSP90 inhibitors; shares compounds with HSP90 refold inh; AID 1846; hit rate 64% among 2,300; rabbit reticulocyte lysate, luciferase refolding luminescence, 3 h; inhibition, % at 5.9 µM; in the data active = inhibition above about 18%;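 also: 0% = vehicle wells and 100% = reference inhibitor wells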
luciferase ctr – blocks native firefly luciferase in HSP90 counter-screen; purified native firefly luciferase, luminescence; AID 1847; shares compounds with HSP90 refold inh; hit rate 48% among 2,300; inhibition, % at 5.9 µM;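 active = inhibition above the mean inhibition of all tested sample wells plus 3 SD, cut at about 10% in these data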;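 also: 0% = DMSO with luciferase and 100% = wells lacking luciferase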
Target sequence (P08659 whole entry, looked up): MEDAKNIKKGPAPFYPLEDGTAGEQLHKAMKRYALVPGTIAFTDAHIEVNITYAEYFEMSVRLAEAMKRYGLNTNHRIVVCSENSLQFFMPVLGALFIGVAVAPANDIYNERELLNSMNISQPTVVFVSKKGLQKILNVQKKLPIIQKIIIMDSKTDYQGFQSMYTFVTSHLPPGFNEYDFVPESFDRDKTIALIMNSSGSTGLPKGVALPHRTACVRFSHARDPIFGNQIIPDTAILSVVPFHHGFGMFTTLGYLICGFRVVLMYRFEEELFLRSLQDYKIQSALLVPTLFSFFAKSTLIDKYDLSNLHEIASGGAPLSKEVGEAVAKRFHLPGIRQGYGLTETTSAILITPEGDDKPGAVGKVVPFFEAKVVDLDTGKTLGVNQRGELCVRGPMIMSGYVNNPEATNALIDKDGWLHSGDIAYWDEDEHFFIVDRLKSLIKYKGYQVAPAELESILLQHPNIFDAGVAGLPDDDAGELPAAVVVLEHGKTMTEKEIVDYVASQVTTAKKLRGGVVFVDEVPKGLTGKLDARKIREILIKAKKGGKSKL
An asterisk follows results filed as active; / = not tested or not shown.

SMILES	HSP90 refold inh	LGR2 inh	TWEAK Fn14 block	TROY NFkB inh	HSP90 confirm	luciferase ctr
Cc1c(C(=O)Nc2ccc(F)cc2)oc2ccc(S(=O)(=O)N3CCCC3)cc12	4.8	-1.8	-16.6	13.1	/	/
Cc1ccc(Nc2nc(-c3sc(N)nc3C)cs2)cc1	38.8*	-22.3	-23.7	-28.3	-2.1	-18.1
O=C(O)CSc1nnc(NC(=O)c2ccc3c(c2)OCO3)s1	25.9*	26.6	27.6	10.7	26.2*	-7.6
CC(=O)N(Cc1cccc(F)c1)C[C@@H]1[C@@H](c2ccccc2)[C@@H](CO)N1C(C)=O	/	14.3	/	/	/	/
Oc1c(C=Nc2ccc(Cl)cn2)sc2ccccc12	24.4*	-18.1	-2.8	11.5	42.2*	18.1*
CCN(CC)c1ccc(/C=N/Nc2nc3ccccc3[nH]2)c(O)c1	39.9*	/	53.1*	54.8*	23.4*	-17.8
COCC#Cc1cnc2c(c1)C(=O)N([C@H](C)CO)C[C@@H](C)[C@@H](CN(C)C(=O)CN1CCOCC1)O2	/	-0.9	/	/	/	/
COc1ccc(NC(=O)CCNC(=O)Cn2ccc3ccccc3c2=O)cc1OC	-5.0	/	24.2	-5.3	/	/
O=C(N/N=C/c1ccc2c(c1)OCO2)c1cc(-c2ccc(F)cc2)nc2ccccc12	-1.5	-31.0	5.7	12.9	/	/
Cc1nc(CS(=O)(=O)c2ccc(Cl)cc2)sc1C(=O)O	32.5*	-2.9	5.7	-5.4	48.7*	0.7
COc1ccc(CN(C)C[C@@H]2OCCCC[C@H](C)Oc3ccc(NS(=O)(=O)c4ccc(C)cc4)cc3C(=O)N([C@@H](C)CO)C[C@@H]2C)cc1	/	-15.3	/	/	/	/
COc1cc(N2Cc3ccccc3C2)ccc1C=O	54.2*	-115.7	28.8	-0.3	40.0*	-6.6
COc1ccc(/C=N/N=C2/NC(=O)CC(C(=O)O)S2)cc1 (stereo not given)	23.2*	10.8	-9.0	6.8	36.3*	-14.8
CCc1ccc2oc(-c3cccc(N)c3)nc2c1	18.1*	/	75.0*	33.9	59.7*	57.7*
O=C(O)CN1C(=O)/C(=C\c2cc(Br)ccc2OCc2ccccc2Cl)SC1=S	-0.9	7.7	-19.8	49.7	/	/
CC(=O)n1c2c(c3ccccc31)OC(N)=C(C#N)C2c1ccc(C(C)C)cc1 (stereo not given)	19.6*	18.4	89.3*	79.1*	10.2	23.7*
Oc1c(C=Nc2cccnc2)sc2ccccc12	23.2*	-40.9	-9.5	-0.5	16.4*	17.8*
CC(C)C#Cc1cnc2c(c1)C(=O)N([C@@H](C)CO)C[C@H](C)[C@@H](CN(C)C(=O)Nc1cc(F)ccc1F)O2	/	-6.1	/	/	/	/
Nc1ccc2c(c1)C(=O)c1ccccc1-2	/	-4.1	-20.7	-10.8	/	/
COc1ccc2c(c1)sc1nc(-c3ccccc3)cn12	62.7*	/	102.7*	84.0*	89.9*	85.8*
O=C(CNC(=O)c1ccc(Cl)cc1)OCC(=O)N1CCCC1	18.7*	11.7	-6.4	13.3	-4.2	-7.5
COc1cc(/C=N/Nc2nc(Nc3ccccc3)nc(-n3nc(C)cc3C)n2)cc(OC)c1OC	1.5	-9.3	44.7	-1.8	/	/
Nn1cnnc1N/N=C\c1ccc(-c2ccccc2[N+](=O)[O-])o1	76.2*	49.1	-27.2	-10.2	-2.2	-3.8
Cc1ccc(OCc2nc(-c3ccccn3)no2)c(Br)c1	40.4*	/	84.8*	36.4	65.3*	61.5*
CCOC(=O)CCSc1nc(C)c2cc(OC)ccc2n1	-5.3	/	-31.3	-47.1	/	/
SMILES	HSP90 refold inh	LGR2 inh	TWEAK Fn14 block	TROY NFkB inh	HSP90 confirm	luciferase ctr
Cc1cc(C(=O)N/N=C/c2ccc3ccccc3c2)n[nH]1	35.5*	-13.8	-6.6	0.7	-9.6	-26.8
Cc1ccc(/C=N/Nc2cn[nH]c(=O)n2)o1	5.2	-2.2	7.5	-26.2	/	/
CC(C)(C)OC(=O)N(CCc1ccccc1)Cc1ccc(OCc2cccc(NC(=O)C3CCCC3)c2)cc1	/	0.2	4.4	-8.2	/	/
O=C(O)c1cccc(-c2nnn(Cc3ccccc3Cl)n2)c1	59.3*	/	-0.1	-42.3	76.7*	81.1*
C=CCC[C@H](Cc1ccc(F)cc1)C(=O)OC[C@@H](Cc1c[nH]c2ccccc12)NC(=O)[C@H](CC=C)CC(=O)NCCO	/	6.4	21.1	21.1	/	/
C[C@H](CO)N1C[C@H](C)[C@H](CN(C)S(C)(=O)=O)Oc2ccc(NC(=O)Cc3cn(C)c4ccccc34)cc2CC1=O	/	-3.0	/	/	/	/
O=c1c2[nH]c3cccc(Cl)c3c2ncn1CCN1CCCCC1	-0.1	-20.8	-4.7	-6.3	/	/
CC(=O)NCCN=Cc1sc2ccccc2c1O	19.7*	/	-5.4	37.5	2.8	-7.9
O=C([C@H]1[C@H](CO)[C@H]2Cn3c(cccc3=O)[C@H]2N1Cc1ccccc1Cl)N1CCOCC1	/	11.0	/	/	/	/
C[C@@H]1CN([C@@H](C)CO)C(=O)c2cc(-c3ccccc3)cnc2O[C@H]1CN(C)Cc1ccc(C(=O)O)cc1	/	1.2	/	/	/	/
CCC(=O)Nc1c(S(=O)(=O)c2ccc(C)cc2)c2nc3ccccc3nc2n1C(C)c1ccccc1 (stereo not given)	-3.5	15.2	34.7	34.5	/	/
CCOC(=O)Cc1csc(NC(=O)c2cccs2)n1	-0.7	/	-23.6	-42.9	/	/
CC(=O)C1=C(C)OC(N)=C(C#N)C1c1cccc2ccccc12 (stereo not given)	-2.5	1.3	14.4	17.6	/	/
C[C@@H]1CN([C@@H](C)CO)C(=O)c2cc(NS(C)(=O)=O)ccc2O[C@@H](C)CCCCO[C@H]1CN(C)C(=O)NC1CCCCC1	/	-1.7	/	/	/	/
Cn1cnc(S(=O)(=O)N2CC[C@@H]3[C@@H](CO)Nc4ccc(C#Cc5ccc(F)cc5)cc4[C@@H]32)c1	/	2.6	/	/	/	/
Cc1c(NC(=O)c2ccc(NC(=O)C3CC3)cc2)cccc1C(=O)O	24.4*	19.2	17.8	10.8	20.0*	-16.1
NC(=O)NC(=O)C(Nc1ccc(N2CCCCC2)cc1)c1ccccc1 (stereo not given)	23.4*	-30.1	37.3	44.4	10.0	6.0
Cc1c(/C(O)=C2\C(=O)C(=O)N(CCN(C)C)C2c2ccco2)cnn1-c1ccccc1 (stereo not given)	51.9*	/	42.1	4.4	21.1*	10.3*
CC(=NC1CCCC1)c1c(C)[nH]n(-c2nc3ccccc3s2)c1=O	18.8*	/	42.2	41.6	18.5*	1.0
C[C@@H]1CN([C@@H](C)CO)C(=O)Cc2cc(NC(=O)Nc3ccc(C(F)(F)F)cc3)ccc2O[C@@H]1CN(C)Cc1ccc(C(=O)Nc2ccccc2N)cc1	/	-21.5	/	/	/	/
CN(C)C(=O)c1cccc(-c2ccc([C@@H]3[C@@H](CO)N4C(=O)CN(C(=O)C5CCCCC5)C[C@H]34)cc2)c1	/	-4.6	/	/	/	/
Cc1ccc(C(=O)CCS(=O)(=O)c2ccc(F)cc2)cc1	37.8*	4.4	3.7	2.8	57.7*	79.4*
CC(C)NC(=O)N1[C@@H]2CN(C(=O)c3ccccc3F)c3ccccc3[C@@H]2[C@@H]1CO	/	1.5	/	/	/	/
O=C(COC(=O)c1cnccn1)c1ccc([N+](=O)[O-])cc1	38.2*	-0.8	11.3	1.9	1.1	-23.5
O=C(Cc1ccncc1)NCC[C@@H]1CC[C@H](NC(=O)C2CC2)[C@@H](CO)O1	/	-23.9	/	/	/	/
COc1ccc2c3c(n(C)c2c1)[C@@H](CO)NCC31CCN(Cc2ccccc2Cl)CC1	/	-15.9	/	/	/	/
FC(F)(F)c1nc2nc(Cl)c(Cl)nc2[nH]1	/	5.3	9.3	3.7	/	/
